Data from PubChem BioAssay AID1159580 (chemical genetic matrix, 2015).
Values joined by “and” are separate entries in the source; they are usually repeats but may differ in a detail not shown here. Equal entries are not always repeated. Among all 5,500 compounds or so, about 2,000 (36%) were called active. About 18% were inconclusive and are not listed. No stated cut-off is given here; in the data, active means normalized growth mostly below about 0.91 (no sharp cut-off); inconclusive means no clear call, values can overlap the other calls; inactive means mostly above about 0.92. The list shows a part of the results.

Assay: chemical genetic growth profiling, strain panel (AID 1159580);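 further: tested at 20 µM; growth read once vehicle control cultures reached saturation at 30 °C; 1 = growth at the plate median or of vehicle wells; lower values mean less growth of the strain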
Conditions: growth OD

Measured: normalized growth

O=c1c(O)c(-c2cc(O)c(O)c(O)c2)oc2cc(O)cc(O)c12
inactive: S. cerevisiae deletion strains, locus YAL040C, strain CLN3, hits give low values 1.07 | S. cerevisiae deletion strains, locus YBR021W, strain FUR4, hits give low values 1.01 | S. cerevisiae deletion strains, locus YBR229C, strain ROT2, hits give low values 1 | S. cerevisiae deletion strains, locus YCL029C, strain bik1, hits give low values 1.02 | S. cerevisiae deletion strains, locus YCL061C, strain MRC1 (second series), hits give low values 0.985 | S. cerevisiae deletion strains, locus YDL035C, strain GPR1, hits give low values 0.972 | S. cerevisiae deletion strains, locus YDL074C, strain BRE1, hits give low values 1.01 | S. cerevisiae deletion strains, locus YDL101C, strain DUN1, hits give low values 1.03 | S. cerevisiae deletion strains, locus YDL185W, strain tfp1, hits give low values 1.02 | S. cerevisiae deletion strains, locus YDL192W, strain arf1, hits give low values 1.02 | S. cerevisiae deletion strains, locus YDR101C, strain arx1, hits give low values 1 | S. cerevisiae deletion strains, locus YDR150W, strain NUM1, hits give low values 1.02 | S. cerevisiae deletion strains, locus YDR162C, strain NBP2, hits give low values 0.963 | S. cerevisiae deletion strains, locus YDR318W, strain mcm21, hits give low values 1.01 | S. cerevisiae deletion strains, locus YDR363W, strain ESC2, hits give low values 1.03 | S. cerevisiae deletion strains, locus YDR388W, hits give low values 1.02 | S. cerevisiae deletion strains, locus YDR502C, strain sam2, hits give low values 1 | S. cerevisiae deletion strains, locus YEL061C, strain CIN8, hits give low values 1 | S. cerevisiae deletion strains, locus YER002W, strain NOP16, hits give low values 1 | S. cerevisiae deletion strains, locus YER110C, hits give low values 1.03 | S. cerevisiae deletion strains, locus YER155C, strain BEM2, hits give low values 0.999 | S. cerevisiae deletion strains, locus YER167W, strain BCK2, hits give low values 0.997 | S. cerevisiae deletion strains, locus YGL078C, strain dbp3, hits give low values 1 | S. cerevisiae deletion strains, locus YGL086W, strain mad1, hits give low values 1 | S. cerevisiae deletion strains, locus YGL248W, strain PDE1, hits give low values 1.03 | S. cerevisiae deletion strains, locus YGR078C, strain PAC10, hits give low values 0.959 | S. cerevisiae deletion strains, locus YGR135W, strain pre9, hits give low values 0.998 | S. cerevisiae deletion strains, locus YGR252W, strain gcn5, hits give low values 1 | S. cerevisiae deletion strains, locus YHR030C, strain SLT2, hits give low values 1.01 | S. cerevisiae deletion strains, locus YHR079C, strain IRE1 (second series), hits give low values 1.01 | S. cerevisiae deletion strains, locus YHR094C, strain hxt1, hits give low values 1.03 | S. cerevisiae deletion strains, locus YHR129C, strain ARP1, hits give low values 1.02 | S. cerevisiae deletion strains, locus YHR200W, strain rpn10, hits give low values 1.02 | S. cerevisiae deletion strains, locus YIL066C, strain RNR3, hits give low values 0.976 | S. cerevisiae deletion strains, locus YIL073C, strain SPO22, hits give low values 1.03 | S. cerevisiae deletion strains, locus YIL125W, strain kgd1, hits give low values 1.02 | S. cerevisiae deletion strains, locus YIR030C, strain dcg1, hits give low values 1 | S. cerevisiae deletion strains, locus YJL095W, strain BCK1, hits give low values 1.05 | S. cerevisiae deletion strains, locus YJL134W, strain LCB3, hits give low values 1 | S. cerevisiae deletion strains, locus YJL168C, strain set2, hits give low values 1.01 | S. cerevisiae deletion strains, locus YJL187C, strain SWE1 (second series), hits give low values 1.05 | S. cerevisiae deletion strains, locus YJR043C, strain POL32, hits give low values 0.965 | S. cerevisiae deletion strains, locus YJR075W, strain HOC1, hits give low values 0.993 | S. cerevisiae deletion strains, locus YKL009W, strain mrt4, hits give low values 0.996 | S. cerevisiae deletion strains, locus YKL068W, hits give low values 1.01 | S. cerevisiae deletion strains, locus YKL085W, strain MDH1 (second series), hits give low values 1 | S. cerevisiae deletion strains, locus YKL085W, strain MDH1, hits give low values 1 | S. cerevisiae deletion strains, locus YKL190W, strain CNB1, hits give low values 1.01 | S. cerevisiae deletion strains, locus YKR001C, strain vps1, hits give low values 1.01 | S. cerevisiae deletion strains, locus YLR039C, strain RIC1, hits give low values 1 | S. cerevisiae deletion strains, locus YLR058C, strain SHM2, hits give low values 1.01 | S. cerevisiae deletion strains, locus YLR102C, strain apc9, hits give low values 1.02 | S. cerevisiae deletion strains, locus YLR262C, strain YPT6, hits give low values 0.997 | S. cerevisiae deletion strains, locus YLR268W, strain sec22, hits give low values 1.03 | S. cerevisiae deletion strains, locus YLR330W, strain CHS5, hits give low values 1.01 | S. cerevisiae deletion strains, locus YLR342W, strain FKS1 (second series), hits give low values 1.04 | S. cerevisiae deletion strains, locus YLR371W, strain rom2, hits give low values 1.01 | S. cerevisiae deletion strains, locus YLR418C, strain cdc73, hits give low values 0.981 | S. cerevisiae deletion strains, locus YML016C, strain PPZ1, hits give low values 1 | S. cerevisiae deletion strains, locus YML032C, strain rad52, hits give low values 1 | S. cerevisiae deletion strains, locus YML124C, strain tub3, hits give low values 1.01 | S. cerevisiae deletion strains, locus YMR078C, strain ctf18, hits give low values 1.01 | S. cerevisiae deletion strains, locus YMR223W, strain ubp8, hits give low values 1 | S. cerevisiae deletion strains, locus YMR263W, strain SAP30, hits give low values 1.05 | S. cerevisiae deletion strains, locus YMR307W, strain GAS1, hits give low values 0.969 and 0.876 | S. cerevisiae deletion strains, locus YNL067W, strain RPL9B, hits give low values 1.06 | S. cerevisiae deletion strains, locus YNL175C, strain NOP13, hits give low values 0.999 | S. cerevisiae deletion strains, locus YNL197C, strain WHI3, hits give low values 0.997 | S. cerevisiae deletion strains, locus YNL224C, strain SQS1, hits give low values 0.967 | S. cerevisiae deletion strains, locus YNL233W, strain BNI4, hits give low values 1.05 | S. cerevisiae deletion strains, locus YNL250W, strain rad50, hits give low values 1.02 | S. cerevisiae deletion strains, locus YNL271C, strain bni1, hits give low values 1.01 | S. cerevisiae deletion strains, locus YNL298W, strain CLA4, hits give low values 1.02 | S. cerevisiae deletion strains, locus YNL307C, strain MCK1, hits give low values 1.02 | S. cerevisiae deletion strains, locus YNR052C, strain pop2, hits give low values 1 | S. cerevisiae deletion strains, locus YOL006C, strain TOP1, hits give low values 1.08 | S. cerevisiae deletion strains, locus YOL012C, strain htz1 0.839 | S. cerevisiae deletion strains, locus YOL147C, strain pex11, hits give low values 1.02 | S. cerevisiae deletion strains, locus YOR061W, strain CKA2, hits give low values 0.99 | S. cerevisiae deletion strains, locus YOR069W, strain VPS5, hits give low values 1.01 | S. cerevisiae deletion strains, locus YOR083W, strain WHI5 (second series), hits give low values 0.957 | S. cerevisiae deletion strains, locus YOR136W, strain idh2, hits give low values 1.03 | S. cerevisiae deletion strains, locus YOR144C, strain elg1, hits give low values 1.01 | S. cerevisiae deletion strains, locus YOR184W, strain ser1, hits give low values 1 | S. cerevisiae deletion strains, locus YOR316C, strain cot1, hits give low values 1.02 | S. cerevisiae deletion strains, locus YPL055C, strain LGE1, hits give low values 1.01 | S. cerevisiae deletion strains, locus YPL241C, strain CIN2, hits give low values 0.995 | S. cerevisiae deletion strains, locus YPR119W, strain clb2, hits give low values 1.01 | S. cerevisiae deletion strains, locus YPR141C, strain kar3, hits give low values 1.01 | S. cerevisiae deletion strains, locus YPR163C, strain tif3, hits give low values 1.01 | S. cerevisiae deletion strains, locus YPR167C, strain met16, hits give low values 1.01 | S. cerevisiae deletion strains, strain wtn01, hits give low values 1.02 | S. cerevisiae strains, strain wild type, hits give low values 1.01
active: S. cerevisiae deletion strains, locus YGR229C, strain SMI1, hits give low values 0.416 | S. cerevisiae deletion strains, locus YNL322C, strain KRE1, hits give low values 0.898
